Screens: PubChem, several laboratories
This is a sample that favours compounds with a hit; in the whole collection about 3.2% have one here.
FBA Mtb inh = Mtb FBA enzyme inhibitors, primary screen, biochemical, fluorescence, strain H37Rv; purified M. tuberculosis FBA, fluorescence read-out; inhibition, % at 1 µM; hit rate 2.3% among 360,000; AID 588726, 2011; in the data active = inhibition above about 27%;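 note: 0% = vehicle and 100% = reference inhibitor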
Rv3671c inh = Rv3671c serine protease inhibitors, primary screen, biochemical, fluorescence polarization, M. tuberculosis H37Rv. hit rate 0.048% among 320,000. inhibition, % at 5.96 µM. AID 2606, 2010; in the data active = inhibition above about 38%;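 note: extracellular domain of Rv3671c used as enzyme; 0% = enzyme with DMSO and 100% = no enzyme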
Target sequence (P9WHR9 whole entry, looked up, the tested form may be a part): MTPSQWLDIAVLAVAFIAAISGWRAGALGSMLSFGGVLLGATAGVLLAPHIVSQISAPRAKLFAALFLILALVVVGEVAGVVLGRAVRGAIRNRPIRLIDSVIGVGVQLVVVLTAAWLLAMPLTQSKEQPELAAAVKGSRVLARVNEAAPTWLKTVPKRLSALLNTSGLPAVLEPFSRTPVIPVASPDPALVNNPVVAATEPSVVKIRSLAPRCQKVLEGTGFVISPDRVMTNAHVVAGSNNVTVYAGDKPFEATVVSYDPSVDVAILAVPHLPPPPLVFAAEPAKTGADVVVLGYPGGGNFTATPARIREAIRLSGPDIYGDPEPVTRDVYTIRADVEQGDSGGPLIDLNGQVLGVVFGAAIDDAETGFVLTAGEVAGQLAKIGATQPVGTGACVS
Mtb bLac sens = beta-lactam sensitization of Mtb H37Rv, H37Rv; M. tuberculosis H37Rv growth with meropenem, percent inhibition; inhibition, % at 25 µM; hit rate 0.27% among 330,000; AID 434955, 2010; call rule not given here;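 note: growth measured after seven days incubation then overnight dye step; 0% = bacteria only wells and 100% = bacteria with antibiotic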
GDH-TPI counter = GDH-TPI coupling enzyme inhibitors, primary screen, artefact control for M. tuberculosis FBA inhibitor project, biochemical, absorbance, full deck; GDH-TPI coupled enzyme counterscreen, NADH absorbance; inhibition, % at 4.8 µM; hit rate 1.2% among 360,000; in the data active = inhibition above about 30%;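 note: 0% = DMSO wells and 100% = wells lacking the enzyme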
SSB-PriA inh = inhibitors of Klebsiella pneumoniae PriA binding to SSB C-terminal tail, primary screen, biochemical, AlphaScreen | PriA–SSB C-terminal tail interaction (Klebsiella pneumoniae) | AlphaScreen SSBct-PriA binding, biotinylated peptide | inhibition, % at 33 µM | hit rate 0.6% among 430,000 | AID 1272365, 2023; in the data active = inhibition mostly above about 37%, no sharp cut-off; inactive = mostly below about 20%;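 note: plate controls were negative control peptide for no effect and reference peptide for full effect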
Mtb UGM inh = M. tuberculosis UGM enzyme inhibitors, primary screen, biochemical, fluorescence polarization, single point. UDP-galactopyranose mutase (Mycobacterium tuberculosis (strain ATCC 25618 / H37Rv)), …. purified UGM, fluorescence polarization probe displacement. inhibition, % at 10 µM. hit rate 0.06% among 320,000. AID 504406, 2011; in the data active = inhibition above about 10%, passing the limit was not always enough
An asterisk follows results filed as active; i = inactive; ? = inconclusive; . = no result given; + = active, no number.

SMILES	FBA Mtb inh	Rv3671c inh	Mtb bLac sens	GDH-TPI counter	SSB-PriA inh	Mtb UGM inh
Cc1c(NC(=S)N/N=C\c2ccccc2O)c(=O)n(-c2ccccc2)n1C	8	7	-2	31*	.	1
O=C(N/N=C/c1cccc2nccnc12)c1ccccc1O	-2	12	100	14	i	-1
CCOc1ccc(-n2ccc(=O)c(C(=O)Nc3ccc(S(=O)(=O)Nc4nccs4)cc3)n2)cc1	2	-13	0	33*	-12	3
Cc1oc2c(c(C)cc3oc(=O)c(CC(=O)N[C@@H](C)C(=O)O)c(C)c32)c1C	16	-4	0	2	-15	0
NS(=O)(=O)c1ccc(NC(=O)c2csc3nc(-c4ccc(F)cc4)cn23)cc1	.	.	.	.	-1	.
CC(=O)NC(Cc1ccc(N(CCCl)CCCl)cc1)C(=O)O (centres undefined)	1	-1	-2	8	5	1
ON=Cc1ccc2cccc(O)c2n1	.	.	.	.	-3	.
COC(=O)Cc1c(C)c2ccc(OCc3nn[nH]n3)cc2oc1=O	189*	-8	-12	17	-2	-2
O=C(Cn1nc2ccccc2n1)NN=Cc1cc([N+](=O)[O-])ccc1O	.	.	.	.	-14	.
CC1(C)Cc2c(sc3[nH]c(=S)n(Cc4ccco4)c(=O)c23)CO1	-4	-1	5	37*	-1	-1
COc1ccc(-c2oc3ccccc3c(=O)c2OC(C)=O)cc1	+	2	80	46*	-12	1
Cc1ccc(N2CCCS2(=O)=O)cc1NS(=O)(=O)c1ccc(Br)cc1	.	.	.	.	9	.
Clc1ccccc1CN1CCN(N=C/C=C\c2ccco2)CC1	.	.	.	.	18	.
Cc1ccc(C(=O)NCC(=O)OCc2csc(-c3ccccc3)n2)cc1	2	-9	3	0	-4	0
CN1CCN(c2cc(-c3ccccc3)nc3cc(-c4ccc(F)cc4)nn23)CC1	26	4	96	3	-35	-1
CCc1ccc(NC(=O)C(=O)c2cn(CC(=O)N3CCCCC3)c3ccccc23)cc1	-3	-53	-8	37*	-8	0
COc1cc2cc(C(=O)N/N=C/c3ccc(F)cc3)[nH]c2cc1OC	0	7	-8	46*	.	1
Cc1ccc(S(=O)(=O)c2ccc(C(=O)Nc3cccc(Cl)c3)cn2)cc1C	.	.	.	.	-5	.
Cc1nc(NC(=O)c2ccc(N3CCCCC3)nn2)sc1C(=O)N(C)C	.	.	.	.	48*	.
CCCCc1ccc(NS(=O)(=O)c2ccc3c4c(cccc24)C(=O)N3)cc1	.	.	.	.	4	.
COc1ccc(-c2c(C#N)c(SCC(=O)c3ccc(Cl)cc3)nc(C)c2C(=O)Nc2ccc(Cl)cc2)cc1	.	.	.	.	-1	.
COC(=O)Cc1c(C)c2c(OCc3nn[nH]n3)cc(C)cc2oc1=O	172*	0	-3	24	-4	-1
Cc1ccc(S(=O)(=O)CN=C(NC(=S)N(c2ccccc2)c2ccccc2)c2ccccc2)cc1	.	.	.	.	-6	.
CCn1cc(C(=O)NCc2ccccc2)c(=O)c2cc(F)c(N3CCN(C(=O)c4ccco4)CC3)cc21	20	-17	99	-4	13	3
O=C(Nc1ccc2c(c1)[nH]c(=O)c1ccccc12)C(F)(F)F	6	.	.	13	-14	.
SMILES	FBA Mtb inh	Rv3671c inh	Mtb bLac sens	GDH-TPI counter	SSB-PriA inh	Mtb UGM inh
CCCC(=O)Nc1cc(C)nn1-c1nc(CC)cc(=O)[nH]1	.	.	.	.	33	.
COc1ccc(Cl)cc1CN1CCN(c2cc(C)nc3c4c(C)cc(C)nc4nn23)CC1	.	.	.	.	-11	.
O=C(CCCN1C(=O)/C(=C/c2cccs2)SC1=S)NNC(=O)c1cccnc1	3	-25	-5	33*	4	1
COCCNC(=O)/C(C#N)=C/C=C/c1ccccc1[N+](=O)[O-]	-1	4	4	48*	-4	3
CCOc1ccc(S(=O)(=O)NC[C@H](O)c2ccoc2)cc1F	.	.	.	.	-17	.
O=C(CN1CCCC1)Nc1sc2c(c1C(=O)Nc1ccc(Br)cc1)CCC2	2	-10	?	6	75*	3
CS(=O)(=O)c1ccc2nc(NC(=O)c3cccs3)sc2c1	-2	-6	27	49*	-7	0
COc1ccc(OCc2nc(C#N)c(N3CCCCCC3)o2)cc1	.	.	.	.	102*	.
COC(=O)c1ccc(Nc2nc3ccccc3nc2NS(=O)(=O)c2cnn(C)c2)cc1	.	.	.	.	-13	.
NC(=S)N=Nc1c(O)[nH]c2ccccc12	-3	1	2	28	20	.
CNC(=O)c1cc2c(=O)n3cc(C)ccc3nc2n(C(C)C)c1=N	+	3	0	11	-13	1
CC(=O)Nc1ccc(Nc2nc(-c3ccccn3)cs2)cc1	.	.	.	.	90*	.
CCOC(=O)c1c(N)n(CCN2CCCCC2)c2nc3ccccc3nc12	164*	-2	2	17	-3	2
Cc1ccccc1CNC(=O)c1ccccc1C	1	0	6	2	-6	-4
O=C(CCc1csc2nc(-c3ccccc3)cn12)N1CCc2ccccc2C1	.	.	.	.	-14	.
O=C(Nc1nc(-c2ccccn2)cs1)c1ccc([N+](=O)[O-])cc1	.	.	.	.	102*	.
CO[C@@H](CNS(=O)(=O)c1ccc2c(c1)CCO2)c1ccc(Cl)s1	.	.	.	.	2	.
COc1ccc(Nc2ccc(S(=O)(=O)N3CCCCC3)cc2[N+](=O)[O-])cc1Cl	-4	9	44	17	49*	.
COC(=O)CSC1CCN(C(=O)c2cccc3ccc(C)nc23)C1 (centres undefined)	.	.	.	.	-13	.
COc1ccccc1CNC(=O)C(=O)c1cn(CC(=O)N2CCCC2)c2ccccc12	-1	-8	-4	14	0	1
C[C@H](NC(=O)c1ccco1)C(=O)Nc1nc(-c2ccccn2)cs1	-1	.	.	-10	53*	.
COc1ccc(S(=O)(=O)/C(C#N)=C/Nc2ccc(NC(C)=O)cc2)cc1	-3	.	2	31*	-4	-1
CC(=O)c1sc(-c2ccccc2)cc1N	5	-2	-4	11	-13	0
COc1ccc(CNC(=O)CC2C[C@H](C(=O)N3CCOCC3)[C@@]3(C)c4[nH]c5ccccc5c4CCN3C2=O)cc1OC (some centres undefined)	2	1	-7	-3	-6	-1
N/C(=N\N=C\c1cccs1)SC1CC(=O)N(c2ccc(Br)cc2)C1=O (centres undefined)	-1	-50	9	32*	.	-4
SMILES	FBA Mtb inh	Rv3671c inh	Mtb bLac sens	GDH-TPI counter	SSB-PriA inh	Mtb UGM inh
CCOc1ccc2c(c1)c(N=NC(N)=S)c(O)n2C	-1	-7	10	31*	8	3
CCN1C(=O)/C(=C\N(C)C)c2ccccc21	-2	4	-8	32*	-4	0
COc1cccc(NC(=O)C(=O)c2cn(CC(=O)N3CCCC3)c3ccccc23)c1	-1	2	2	31*	8	-2
CSc1ccc(/C=N/NC(=O)c2cccc(O)c2)cc1	2	-9	68	49*	.	-1
O=C(CCS(=O)(=O)c1ccccc1)Nc1ccc(-c2nc3ccccc3s2)cc1	31*	-23	-2	7	-1	-1
COc1ccccc1-c1nc(C#N)c(N2CC(C)CC(C)C2)o1 (centres undefined)	23	1	4	3	-2	0
O=C(Cc1noc2ccccc12)N1CCC(Cc2n[nH]c(=O)n2-c2ccccc2F)CC1	.	.	.	.	8	.
COCCN1CCC(CNC(=O)C(=O)NCc2ccc3c(c2)OCO3)CC1	.	.	.	.	-7	.
CC(C)C(=O)Nc1ccccc1C(=O)N/N=C/c1ccc([N+](=O)[O-])cc1	0	-2	-8	35*	.	0
O=[N+]([O-])c1ccc(N2CCCCC2)c2ncccc12	-14	5	-5	0	51*	0
COC(=O)N1CCC(CNC(=O)CSC2CCCC2)CC1	.	.	.	.	-7	.
COC(=O)N/N=C/c1ccc(-c2ccccc2Cl)o1	0	-6	-4	35*	i	1
